# Compound activity deposited in PubChem by National Center for Advancing Translational Sciences (NCATS).
# Rows were chosen to be rich in hits. Some 19% of all compounds tested hit in one or more screens of this group.
# CHX counter: affects cycloheximide protein synthesis inhibition readout, counter-screen. cell reporter, cycloheximide protein synthesis inhibition counterscreen. max response, %. 12% of 300,000 active. AID 2314; in the data active = max response mostly above about 13%, no sharp cut-off; inactive = mostly below about 14%; also: read at 38.3 µM for the half of the compounds with a filed dose; 0% is about no effect
# Pf growth 96h: P. falciparum growth inhibition at 96 hours; 6.9% of 320,000 active; AID 504834; Potency, µM (doses to about 28.7 µM), inactives show at the top dose activity change, negative = inhibition, hits mostly inhibitors; P. falciparum luciferase reporter growth, 96 h; also: potency is read from the fitted curve at half-maximal effect; % is scaled to controls: 0 for no effect and ±100 for the full control effect
#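 Readout is luminescence from an integrated firefly luciferase in P. falciparum. Red cells, 2% hematocrit and 0.05% parasitemia final, were cultured with compound through two parasite generations (96 hours) at 37 C, 5% CO2.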
# Shiga inhibitor: blocks Shiga toxin action in Vero cells; Vero cells, Shiga toxin protein synthesis inhibition reporter; inhibition, % at 38.7 µM; 9.2% of 290,000 active; in the data active = inhibition mostly above about 28%, no sharp cut-off; inactive = mostly below about 43%; also: 0% is about no effect
# Pf growth 48h: inhibits P. falciparum growth in the first generation, 48 h; 5.9% of 310,000 active; Potency, µM (doses to about 28.7 µM), inactives show top-dose activity change, negative = inhibition, hits mostly inhibitors; P. falciparum luciferase growth in erythrocytes, 48 h; also: potency is read from the fitted curve at half-maximal effect; % is scaled to controls: 0 for no effect and ±100 for the full control effect
#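 Luciferase-expressing parasites in RBCs, 2% Hct / 0.1% parasitemia final; RPMI 1640 + 0.5% Albumax; 37 C, 5% CO2, one generation; luminescence read-out, lower signal = inhibition.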
# Lassa entry inh: Lassa virus entry inhibition; Lassa virus pseudotype entry inhibition, cell reporter; Potency, µM (highest dose often 37.9 µM), inactives show at the top dose activity change, negative = inhibition, actives largely listed as inhibitors; 1.2% of 300,000 active; calls by dose curve; tested in HEK293 cells; also: potency is read from the fitted curve at half-maximal effect; % is scaled to controls: 0 for no effect and ±100 for the full control effect; nearly all actives have a fitted effect of over 50% in size
# MARV entry inh: inhibitors of Marburg virus binding or cell entry; Potency, µM (series often up to 37.8 µM), for inactives: top-dose activity change, negative = inhibition, usual class: inhibitors; Marburg virus pseudotyped entry inhibition, cell reporter; 1.8% of 300,000 active; AID 540276; calls by dose curve; tested in HEK293 cells; also: potency is read from the fitted curve at half-maximal effect; % is scaled to controls: 0 for no effect and ±100 for the full control effect
# * = called active by the depositor; u = inconclusive; x = no result shown; [ ] = another dose, or the depositor's remark. Unless noted, calls follow the shape of the dose curve; as a rule, active = well fitted inhibition curve with a large enough effect; inconclusive = small, poorly fitted or top-dose-only effect, or another doubt; inactive = no such curve, though single readings can be large or run the other way.
SMILES,CHX counter,Pf growth 96h,Shiga inhibitor,Pf growth 48h,Lassa entry inh,MARV entry inh
Fc1ccccc1Nc1nc2c(s1)CCc1ccccc1-2,73*,1%,85*,269%,u,u
Cc1nn(CC(=O)Nc2ccc(Cl)cc2)c(=O)c2cc(-c3ccccc3)nn12,-9,u,-5,30%,-20%[46.1 µM],u
CCn1c(NCc2ccc(OC)cc2)nc2ccccc21,12*,-11%,23*,-45%,2%[46.1 µM],x
Cc1cccc(C)c1NC(=S)NC(=O)c1ccccc1F,-3,-16%,-12,u,-2%,u
Cn1cc(CC(=O)N2CCN(c3ccccc3F)CC2)c2ccccc21,-5,u,1,x,x,x
C=CCn1c(Cc2c[nH]c3ccccc23)n[nH]c1=S,12*,-80%,13,13µM*,-1%,-14%
COC(=O)c1sc(-c2ccc(C(C)(C)C)cc2)cc1NC(=O)c1ccccc1C(=O)O,44*,11%,84*,8%,x,x
Cc1nn(C)c(C)c1NS(=O)(=O)c1ccc(Cl)cc1,x,0%,x,8%,2%,5%
COc1ccc(C(=O)CC(=O)C(=O)Nc2cc(C)ccc2C)cc1,-3,9.3µM*,4,x,-11%[46.1 µM],-24%[46.1 µM]
CC(=O)C1=C(C)NC(SCC(=O)c2ccccc2)=C(C#N)C1c1ccco1 (stereo unspecified),17,u,58,u,x,6%
CCOc1ccc(/C=N/N2CCN(Cc3ccccc3)CC2)cc1,-3,0.74µM*,-3,24%,-8%,-3%
CCN(CC)S(=O)(=O)c1ccc2[nH]cc(C(=O)NCCC3=CCCCC3)c(=O)c2c1,4,-29%,-11,8.3µM*,1.3µM*,11µM*
CCC(=O)N1CCN(c2ccnc3cc(Cl)ccc23)CC1,-2,12µM*,-2,13µM*,10%[46.1 µM],16%[46.1 µM]
Cc1ccccc1OCCSc1nnc(C)n1-c1ccccc1,19*,0%,31,x,u,14%
Cc1ccc2c(C(=O)CN3CCC4(CC3)OCCO4)c(C)[nH]c2c1,-3,u,-11,-5%,2%,0%[46.1 µM]
O=c1[nH]c(O)c(/C=C2\C=Nc3ccccc32)[nH]1,18*,41%,13,24%,x,x
Cc1c(-c2ccccc2)[n+](=O)c(-c2ccc(Br)cc2)c(C)n1[O-],-2,-2%,19,-11%,x,x
CCC(C)Oc1ccc(/C=C/c2[nH]c(=O)[nH]c(=O)c2[N+](=O)[O-])cc1OC (stereo unspecified),2,0%,-4,-37%,-10%[46.1 µM],u
O=S(=O)(Cc1ccccc1)NCc1cccnc1,-2,27%,-8,1%,-16%,15%
CC(C)NCC(O)c1ccc(NS(C)(=O)=O)cc1 (stereo unspecified),-2,u,-5,7%,22%,17%
COc1cc(C2Nc3ccccc3C(=O)N2c2ccccc2)c(Br)cc1OCC(=O)O (stereo unspecified),12,4%,24*,3%,u,17%
CCCCCN(C(=O)CN1CCC(Cc2ccccc2)CC1)c1c(N)n(CCCC)c(=O)[nH]c1=O,-2,0%,29,u,u,10µM*
O=C(CSCC(=O)Nc1nc(-c2ccc3c(c2)OCO3)cs1)Nc1nccs1,-2,-30%,6,u,x,x
COc1ccc(C(=O)CCC(=O)NCCc2ccccc2F)cc1,-4,0%,-3,4%,5%,-1%
CCCN(C(=O)c1cccs1)c1nnc(-c2ccncc2)s1,22*,u,57*,68%,6%,17%[46.1 µM]
CCC(C)NCCOc1ccc(C(C)(C)c2ccccc2)cc1 (stereo unspecified),-4,-25%,-17,u,u,u
COc1ccc(OC)c2sc(N3CCN(c4ccccc4)CC3)nc12,x,x,x,x,-1%,1%
COc1ccc(CCNC(=O)c2ccc(CS(=O)(=O)c3ccc(Cl)cc3)o2)cc1OC,-1,10µM*,-1,-48%,26µM*,15µM*
COc1ccc(N2CCN(C(=O)CN=C3NS(=O)(=O)C(c4ccc(C)cc4)=C3C)CC2)cc1,-4,4%,-7,u,25%[14.3 µM],-10%
